Source: PubChem BioAssay
Pol beta inh-1 – DNA polymerase beta (human) inhibition | P06746 | Pol beta primer extension/strand displacement, fluorescence kinetic | Potency, µM (titrated, usually from 114 µM), for inactives: at the highest dose activity change, negative = inhibition, hits mostly inhibitors | 1.3% of 340,000 active; note: potency is the fitted concentration of half-maximal effect; % is set by controls: 0 for no effect and ±100 for the full control effect
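Enzyme-only controls used 10 nM Pol beta; buffer lacking enzyme served as negative control. Compound preincubated 15 min, then 50 nM substrate added; 0 and 10 min reads at room temperature.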
FEN1 inhibitor – blocks human flap endonuclease 1 | P39748 | Recombinant FEN1 flap cleavage, fluorescence, 15 min | Potency, µM (top dose mostly 114 µM), without a hit: at the top dose activity change, negative = inhibition, usual class: inhibitors | 0.35% of 390,000 active | AID 588795; note: potency is the fitted concentration of half-maximal effect; % is set by controls: 0 for no effect and ±100 for the full control effect; nearly all actives have a fitted effect of over 65% in size
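Steps: FEN1 (10 nM) dispensed; compound added by pin tool; 15 min at room temperature; substrate added to 50 nM final; reads at 0 min and 15 min; data normalized and fitted (four-parameter Hill).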
POLK inh – blocks human DNA polymerase kappa activity | AID 588579 | Q9UBT6 | Potency, µM (doses to about 107 µM), inactives show top-dose activity, negative = inhibition, actives largely listed as inhibitors | purified Pol kappa, fluorescent DNA synthesis assay, 10 min | 0.53% of 400,000 active; note: potency is the fitted concentration of half-maximal effect; % is set by controls: 0 for no effect and ±100 for the full control effect
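Inhibition of 10 nM Pol kappa is measured by a fluorescent read-out at 0 and 10 min following addition of 50 nM substrate (final), with a 15-min room-temperature compound preincubation.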
Pol eta inh – blocks human DNA polymerase eta activity; recombinant Pol eta, fluorescent DNA replication assay; Q9Y253; 1.2% of 390,000 active; Potency, µM (titrated, usually from 114 µM), for the others: top-dose activity change, negative = inhibition, most hits filed as inhibitors; note: potency is the fitted concentration of half-maximal effect; % is set by controls: 0 for no effect and ±100 for the full control effect
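Pol eta (10 nM) was preincubated with compounds for 15 min at room temperature, after which fluorescent replication substrate (50 nM final) was added to start the reaction. Fluorescence was read kinetically at 0 and 10 min.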
Pol iota inh – blocks human DNA polymerase iota activity; Q9UNA4; Potency, µM (top dose mostly 115 µM), for inactives: at the highest dose activity, negative = inhibition, hits mostly inhibitors; AID 588590; 1% of 390,000 active; Pol iota fluorescent replication assay, 10 min; note: potency is the fitted concentration of half-maximal effect
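Pol iota at 10 nM preincubated 15 min with compounds at room temperature; reaction started with fluorescent substrate, 50 nM final. Fluorescence read kinetically at 0 and 10 min; buffer-only wells as negative control.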
TDP1 inh – TDP1 (human) enzyme inhibition; Q9NUW8; recombinant TDP1, AlphaScreen DNA substrate cleavage; Potency, µM (doses to about 130 µM), without a hit: top-dose activity change, negative = inhibition, usual class: inhibitors; 0.28% of 350,000 active; note: potency is the fitted concentration of half-maximal effect; % is set by controls: 0 for no effect and ±100 for the full control effect; nearly all actives have a fitted effect of over 40% in size
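AlphaScreen read-out: signal falls as enzyme removes the 3' tyrosine-FITC from a 5'-biotinylated DNA oligo (15 nM, 5 min, RT). Enzyme was E. coli-made recombinant Tdp1 at 1 nM, exposed to compound for 15 min beforehand; beads 10 ug/ml, 10 min.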
Pol beta inh-2 – Inhibitors of human DNA polymerase beta, hit validation; 87% of 250 active; Potency, µM, most hits filed as inhibitors; AID 540280; shares compounds with Pol beta inh-1; Pol beta primer extension/strand displacement, fluorescence kinetic; calls by dose curve; note: potency is the fitted concentration of half-maximal effect
Klenow counter – counter-screen for DNA polymerase beta inhibitors: Klenow fragment inhibition | shares compounds with Pol beta inh-1 | Klenow exo- polymerase counter-screen, fluorescent DNA substrate | activity change, negative = inhibition, % at 57.1 µM | 250 tested, under 10 active
HIV RT inh – inhibits HIV-1 reverse transcriptase in counter-screen. AID 540301. shares compounds with Pol beta inh-1. activity % (negative = inhibition, positive = activation), % at 57.1 µM. HIV-1 RT polymerase activity, counter-screen. 250 tested, under 10 active
POLB inh gel – DNA polymerase beta inhibition, radiolabeled validation; shares compounds with Pol beta inh-1; radiolabeled primer extension gel assay, phosphorimager; inhibition, % at 10 µM; 91% of 110 active; AID 540325;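 active = inhibition at 10 µM of 30% or more; inconclusive = no clear call, values can overlap the other calls; inactive = inhibition at 10 µM under 30%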
Active calls of the source: *; u = inconclusive; x = not tested or not shown; [ ] = another dose, or the depositor's remark. This is a sample that favours compounds with a hit; in the whole collection about 2.4% have one here. Unless noted, calls come from the whole dose curve; as a rule, active = well fitted curve in the direction sought with a large enough effect; inconclusive = small, poorly fitted or top-dose-only effect, or another doubt; inactive = no such curve, though single readings can be large; an effect the other way counts as inactive or inconclusive.

SMILES	Pol beta inh-1	FEN1 inhibitor	POLK inh	Pol eta inh	Pol iota inh	TDP1 inh	others
COc1ccc(S(=O)(=O)Nc2ccc(F)c(F)c2)cc1Cl	-6%	-14%	-6%	8%	1%	4%
O=C(Cc1ccc(S(=O)(=O)N2CCOCC2)s1)N1CCN(S(=O)(=O)c2cccc(F)c2)CC1	x	-9%	-8%	-13%	0%	x
Cc1ccc(NC(=O)CSc2nc(-c3ccccc3Cl)nc3cc(=O)[nH]n23)c(C)c1	u	-6%	-1%	-1%	u	-5%
CCN(C/C=C/C#CC(C)(C)C)Cc1cccc(OCc2cc(-c3ccsc3)cs2)c1	x	x	10%[60.1 µM]	x	x	2%
O=C(Nc1ccc2oc(=O)ccc2c1)c1ccc(-c2cccc(Cl)c2)o1	-21%	-2%	-10%	6%	11%	x
Cc1ccc(N[S+](=O)([O-])c2cc3c(cc2CCc2ccccc2)NC(=O)CO3)cc1C	x	x	x	x	x	2%
O=C(Cn1cnc2sc(-c3ccccc3)cc2c1=O)NCc1ccco1	7.9µM*	u	32µM*	7.1µM*	10µM*	x	Pol beta inh-2=7.1*;Klenow counter=-10;HIV RT inh=18
Cc1c(C(=O)NNC(=O)c2csc(N3CCOCC3)n2)oc2ccc(Br)cc12	x	x	x	25µM*	x	x
CC(=O)NCCNc1ncncc1-c1ccccc1C(F)(F)F	x	x	-2%[60.1 µM]	x	x	32µM*
O=C(/C=C\c1ccccc1)NC1CC(=O)N(c2ccccc2)C1 (stereo not given)	17%	-11%	-4%[60.1 µM]	-19%	9%	0%
O=C(Nc1cccc(-c2nc3ccccc3[nH]2)c1)c1cccc(NC(=O)c2ccco2)c1	13µM*	u	u	50µM*	u	1%	Pol beta inh-2=32*;Klenow counter=-9;HIV RT inh=62
O=C1C(O)=C(O)C(=O)c2ccccc21	x	u	-14%	32µM*	7.9µM*	x
CCN1/C(=C/c2cccc[n+]2C)Sc2ccc(OC)cc21	u	u	-4%	-12%	u	x
CCN(CC)S(=O)(=O)c1ccc(N2CCOCC2)c(NC(=O)c2c3c(nc4ccccc24)CCC3)c1	8.9µM*	-6%	u	35µM*	32µM*	-9%	Pol beta inh-2=25*;Klenow counter=-22;HIV RT inh=19;POLB inh gel=88*
COc1cc(C(=O)OCC(=O)N2CCCC2=O)cc(OC)c1C	x	-12%	u	32µM*	u	u
CC(=O)NCCNc1ncncc1-c1ccccc1C	x	x	-2%[60.1 µM]	x	x	x
COCCn1c(SCC(=O)Nc2sc(C)c(C)c2C#N)nnc1-c1ccc(OC)cc1	0%	-13%	-7%	-8%	4%	5%
Oc1ccc(-c2nc3ccccc3s2)c(O)c1	-23%	0%	-7%	-19%	-28%	-1%
Cc1[nH]n(-c2ccc(Br)cc2)c(=O)c1C=Nc1ccc(S(=O)(=O)Nc2nccs2)cc1	u	16%	-17%	45µM*	u	9%
COc1ccc(C(=O)Nc2ccc3c(c2)C(=O)c2ccccc2C3=O)cc1OC	2.2µM*	-15%	-10%	u	-5%	0%	Pol beta inh-2=22*;Klenow counter=-15;HIV RT inh=23;POLB inh gel=70*
COc1ccc2c(c1OC)C(=O)N1C2SC[C@H]1C(=O)NCCC(C)C (stereo not given in full)	25%	15%	-22%	-14%	u	x
O=c1c2cc(F)ccc2sn1-c1ccc(F)cc1	x	79µM*	-16%	9%	-11%	0%
Cc1cc(-c2nnc(SCC(=O)c3ccc(F)cc3)o2)no1	-5%	2%	-15%	-10%	75%	-2%
Cc1cccc(/C=N/NC(=O)c2cc(Br)ccc2OCc2ccccc2)n1	45µM*	14%	-16%	-24%	u	x
CCOc1ccc(C(=O)Nc2ccc(NC(=O)c3ccccc3)c(C)c2)cc1[N+](=O)[O-]	20µM*	-4%	-2%	-23%	153%	-2%	Pol beta inh-2=18*;Klenow counter=-3;HIV RT inh=42
SMILES	Pol beta inh-1	FEN1 inhibitor	POLK inh	Pol eta inh	Pol iota inh	TDP1 inh	others
O=C(/C=C/c1ccc(Br)o1)Nc1nccs1	u	-20%	u	u	20µM*	x
Nc1cc(C(=O)O)c(N)c2c1C(=O)c1ccccc1C2=O	u	35µM*	u	20µM*	20µM*	2%
COc1ccc(CN2C=C3C(=O)C(C)(OC(=O)C4CCCC4)C(=O)C=C3C=C2c2ccsc2)cc1 (stereo not given)	-17%	-11%	-34%	4%	-4%	9%[21 µM]
O=c1[nH]c(C(Cl)Cl)nc2sc3c(c12)CCN(Cc1ccccc1)C3	13µM*	-32%	u	40µM*	u	x	Pol beta inh-2=16*;Klenow counter=-5;HIV RT inh=4
CCCSCCCNC(=O)CN1C(=O)COc2ccc(S(=O)(=O)N3CCC(C)CC3)cc21	2%	14%	-1%	-1%	19%	1%
Cc1nc2c(oc3ccccc32)c(=O)o1	2%	1%	-17%	-3%	8%	-4%
CCOc1ccc(NC(=O)CN(C)C(=O)c2csc3c2CCCC3)cc1OCC	x	-2%	-7%	-10%	21%	2%
COC(=O)[C@@H]1C=C[C@H](C)[C@H](CCOc2ccccc2)O1	x	x	x	x	x	1%
O=S(=O)(NCCNCC=Cc1ccc(Br)cc1)c1cccc2cnccc12	x	-20%	2%	x	2%	x
COc1ccc(-c2cn3nc(SCC(=O)Nc4ccccc4F)ccc3n2)cc1	0%	-10%	-6%[60.1 µM]	-16%	20%	3%
N#Cc1ccccc1NCC(=O)N1CCN(S(=O)(=O)c2ccccc2)CC1	x	-14%	0%	3%	-10%	1%
CCOC(=O)c1cc(-c2ccc(OC)cc2)n(CCC(=O)NC2CCC(C)CC2)c1C (stereo not given)	25%	-19%	-10%[60.1 µM]	-3%	29%	5%
